Measurements taken from ChEMBL document CHEMBL1961873, “Compounds: GSK PKIS; Assays: Nanosyn kinase panel” (2012).
Values joined by “and” are separate entries in the source; they are usually repeats but may differ in a detail not shown here. Identical values can stand only once.

Tests used:
[1] = target: Dual specificity protein kinase CLK3 (Homo sapiens) (UniProt P49761); conditions: at 1 µM;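 also: each value is the mean inhibition of CLK3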
[2] = target: Dual specificity tyrosine-phosphorylation-regulated kinase 1A (Homo sapiens) (UniProt Q13627); conditions: at 0.1 µM
[3] = target: Dual specificity tyrosine-phosphorylation-regulated kinase 1A (Homo sapiens) (UniProt Q13627); conditions: at 1 µM
[4] = target: Dual specificity tyrosine-phosphorylation-regulated kinase 1B (Homo sapiens) (UniProt Q9Y463); conditions: at 0.1 µM
Sequence of Dual specificity tyrosine-phosphorylation-regulated kinase 1B (Homo sapiens) (Q9Y463 whole entry, looked up): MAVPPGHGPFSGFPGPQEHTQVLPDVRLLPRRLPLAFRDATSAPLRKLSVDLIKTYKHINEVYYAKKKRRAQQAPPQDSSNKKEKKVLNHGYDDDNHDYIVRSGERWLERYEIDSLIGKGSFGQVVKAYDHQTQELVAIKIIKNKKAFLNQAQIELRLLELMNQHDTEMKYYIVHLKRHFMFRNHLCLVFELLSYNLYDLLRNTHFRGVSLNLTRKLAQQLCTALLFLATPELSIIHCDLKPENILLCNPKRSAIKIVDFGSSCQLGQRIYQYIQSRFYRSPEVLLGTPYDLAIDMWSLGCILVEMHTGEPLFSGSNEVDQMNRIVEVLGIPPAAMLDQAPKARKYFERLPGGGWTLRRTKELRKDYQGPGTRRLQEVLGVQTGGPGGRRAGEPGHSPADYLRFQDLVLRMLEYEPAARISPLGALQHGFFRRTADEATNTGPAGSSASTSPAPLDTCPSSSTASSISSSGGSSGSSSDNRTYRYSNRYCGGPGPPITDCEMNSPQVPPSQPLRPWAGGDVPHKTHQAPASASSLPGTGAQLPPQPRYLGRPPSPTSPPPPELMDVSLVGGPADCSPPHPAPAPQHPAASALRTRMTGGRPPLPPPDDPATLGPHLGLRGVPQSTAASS

[5] = target: Dual specificity tyrosine-phosphorylation-regulated kinase 1B (Homo sapiens) (UniProt Q9Y463); conditions: at 1 µM
[6] = target: T1, Dual specificity tyrosine-phosphorylation-regulated kinase 2 (Homo sapiens) (UniProt Q92630); conditions: at 0.1 µM
T1 sequence (whole entry): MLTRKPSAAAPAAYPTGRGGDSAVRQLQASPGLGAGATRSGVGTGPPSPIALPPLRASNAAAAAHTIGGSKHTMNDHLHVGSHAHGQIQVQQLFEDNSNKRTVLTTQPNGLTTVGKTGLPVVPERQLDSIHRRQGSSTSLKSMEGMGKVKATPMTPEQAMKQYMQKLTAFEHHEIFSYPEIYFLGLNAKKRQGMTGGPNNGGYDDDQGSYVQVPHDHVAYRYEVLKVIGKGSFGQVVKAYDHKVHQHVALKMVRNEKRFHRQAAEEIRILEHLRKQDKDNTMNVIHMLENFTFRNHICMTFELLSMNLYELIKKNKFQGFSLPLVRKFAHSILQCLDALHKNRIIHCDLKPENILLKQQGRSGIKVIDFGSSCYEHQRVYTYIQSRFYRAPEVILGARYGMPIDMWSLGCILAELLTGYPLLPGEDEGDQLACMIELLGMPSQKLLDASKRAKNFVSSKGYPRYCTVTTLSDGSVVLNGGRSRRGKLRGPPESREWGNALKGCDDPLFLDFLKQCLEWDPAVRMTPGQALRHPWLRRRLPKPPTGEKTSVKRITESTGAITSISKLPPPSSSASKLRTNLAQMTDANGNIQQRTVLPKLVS

[7] = target: T1, Dual specificity tyrosine-phosphorylation-regulated kinase 2 (Homo sapiens); conditions: at 1 µM
[8] = target: Glycogen synthase kinase-3 alpha (Homo sapiens) (UniProt P49840); conditions: at 0.1 µM
Sequence of Glycogen synthase kinase-3 alpha (Homo sapiens) (P49840 2-483 limits assumed): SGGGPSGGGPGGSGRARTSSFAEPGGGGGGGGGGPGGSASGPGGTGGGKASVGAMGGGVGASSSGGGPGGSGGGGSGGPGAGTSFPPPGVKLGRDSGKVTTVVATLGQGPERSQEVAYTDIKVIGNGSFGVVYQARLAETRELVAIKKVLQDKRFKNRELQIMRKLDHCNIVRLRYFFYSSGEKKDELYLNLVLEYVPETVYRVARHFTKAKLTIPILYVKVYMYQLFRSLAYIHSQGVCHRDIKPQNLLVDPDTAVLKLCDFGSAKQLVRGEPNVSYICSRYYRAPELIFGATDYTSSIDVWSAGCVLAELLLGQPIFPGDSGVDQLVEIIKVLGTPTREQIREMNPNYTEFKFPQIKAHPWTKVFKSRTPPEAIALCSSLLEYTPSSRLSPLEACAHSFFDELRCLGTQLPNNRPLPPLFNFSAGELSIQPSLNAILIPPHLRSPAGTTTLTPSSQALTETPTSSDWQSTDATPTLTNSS

[9] = target: Glycogen synthase kinase-3 alpha (Homo sapiens) (UniProt P49840); conditions: at 1 µM
[10] = target: Glycogen synthase kinase-3 beta (Homo sapiens) (UniProt P49841); conditions: at 0.1 µM
Sequence of Glycogen synthase kinase-3 beta (Homo sapiens) (P49841 whole entry, looked up): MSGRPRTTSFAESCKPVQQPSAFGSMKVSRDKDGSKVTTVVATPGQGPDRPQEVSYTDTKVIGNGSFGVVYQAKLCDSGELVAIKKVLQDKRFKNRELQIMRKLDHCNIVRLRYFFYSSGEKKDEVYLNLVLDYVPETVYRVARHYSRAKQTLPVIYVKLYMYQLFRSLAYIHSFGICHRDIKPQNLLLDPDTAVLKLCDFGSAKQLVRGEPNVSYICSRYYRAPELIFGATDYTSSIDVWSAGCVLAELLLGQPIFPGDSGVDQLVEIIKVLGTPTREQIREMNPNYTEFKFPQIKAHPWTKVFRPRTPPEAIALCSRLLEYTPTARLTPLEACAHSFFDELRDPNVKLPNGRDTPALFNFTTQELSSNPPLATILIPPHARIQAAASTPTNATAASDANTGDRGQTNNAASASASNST

[11] = target: Glycogen synthase kinase-3 beta (Homo sapiens) (UniProt P49841); conditions: at 1 µM
[12] = target: Homeodomain-interacting protein kinase 1 (Homo sapiens) (UniProt Q86Z02); conditions: at 0.1 µM
Sequence of Homeodomain-interacting protein kinase 1 (Homo sapiens) (Q86Z02 whole entry, looked up): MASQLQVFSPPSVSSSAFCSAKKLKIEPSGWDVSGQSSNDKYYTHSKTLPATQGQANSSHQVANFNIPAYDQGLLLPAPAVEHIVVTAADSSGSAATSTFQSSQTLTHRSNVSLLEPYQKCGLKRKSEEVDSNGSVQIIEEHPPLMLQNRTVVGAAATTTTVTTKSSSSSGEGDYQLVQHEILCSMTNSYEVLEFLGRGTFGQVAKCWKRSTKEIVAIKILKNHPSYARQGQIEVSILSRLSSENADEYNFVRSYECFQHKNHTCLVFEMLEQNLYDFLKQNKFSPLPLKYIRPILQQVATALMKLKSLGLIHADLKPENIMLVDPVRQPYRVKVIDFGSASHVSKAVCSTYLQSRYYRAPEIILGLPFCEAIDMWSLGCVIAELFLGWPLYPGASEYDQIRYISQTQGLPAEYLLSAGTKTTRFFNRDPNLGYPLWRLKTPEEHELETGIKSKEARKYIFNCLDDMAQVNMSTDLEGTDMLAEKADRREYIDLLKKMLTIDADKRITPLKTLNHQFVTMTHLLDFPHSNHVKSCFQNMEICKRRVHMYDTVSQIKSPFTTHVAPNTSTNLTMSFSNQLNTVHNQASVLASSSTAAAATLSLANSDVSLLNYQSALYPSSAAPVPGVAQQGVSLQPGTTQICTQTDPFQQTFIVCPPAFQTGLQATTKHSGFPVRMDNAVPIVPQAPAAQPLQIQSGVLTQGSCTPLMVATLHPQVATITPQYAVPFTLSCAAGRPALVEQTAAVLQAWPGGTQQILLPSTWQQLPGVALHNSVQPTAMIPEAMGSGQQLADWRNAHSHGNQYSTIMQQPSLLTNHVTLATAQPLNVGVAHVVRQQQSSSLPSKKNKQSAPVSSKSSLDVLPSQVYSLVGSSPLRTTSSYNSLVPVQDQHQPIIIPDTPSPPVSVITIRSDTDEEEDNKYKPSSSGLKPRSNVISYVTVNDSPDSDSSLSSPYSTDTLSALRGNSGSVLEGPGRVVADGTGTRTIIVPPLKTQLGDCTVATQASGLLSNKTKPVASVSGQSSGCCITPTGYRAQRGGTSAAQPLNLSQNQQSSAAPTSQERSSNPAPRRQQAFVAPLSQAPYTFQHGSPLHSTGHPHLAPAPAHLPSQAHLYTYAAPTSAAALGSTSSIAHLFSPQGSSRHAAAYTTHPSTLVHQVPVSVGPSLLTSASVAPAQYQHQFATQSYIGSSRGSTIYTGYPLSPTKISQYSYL

[13] = target: Homeodomain-interacting protein kinase 1 (Homo sapiens) (UniProt Q86Z02); conditions: at 1 µM
[14] = target: T2, Homeodomain-interacting protein kinase 4 (Homo sapiens) (UniProt Q8NE63); conditions: at 0.1 µM
T2 sequence (whole entry): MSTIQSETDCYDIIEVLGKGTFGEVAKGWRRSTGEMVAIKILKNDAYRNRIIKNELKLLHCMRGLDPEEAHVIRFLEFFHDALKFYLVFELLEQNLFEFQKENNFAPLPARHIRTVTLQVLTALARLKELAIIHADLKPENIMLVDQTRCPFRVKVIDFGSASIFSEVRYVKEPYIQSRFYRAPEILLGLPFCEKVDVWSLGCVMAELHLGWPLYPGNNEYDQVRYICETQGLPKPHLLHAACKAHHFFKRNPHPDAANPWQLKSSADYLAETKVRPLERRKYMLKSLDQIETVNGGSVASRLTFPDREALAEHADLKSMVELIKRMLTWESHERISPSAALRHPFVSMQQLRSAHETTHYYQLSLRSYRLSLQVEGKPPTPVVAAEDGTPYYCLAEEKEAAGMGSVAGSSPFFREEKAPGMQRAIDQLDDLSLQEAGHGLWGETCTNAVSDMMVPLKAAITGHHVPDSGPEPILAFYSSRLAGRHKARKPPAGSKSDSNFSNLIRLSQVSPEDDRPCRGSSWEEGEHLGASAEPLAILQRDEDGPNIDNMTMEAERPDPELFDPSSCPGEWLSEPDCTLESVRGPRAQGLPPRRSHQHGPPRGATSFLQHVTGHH

[15] = target: T2, Homeodomain-interacting protein kinase 4 (Homo sapiens); conditions: at 1 µM
[16] = target: Mitogen-activated protein kinase 9 (Homo sapiens) (UniProt P45984); conditions: at 0.1 µM
Sequence of Mitogen-activated protein kinase 9 (Homo sapiens) (P45984 whole entry, looked up): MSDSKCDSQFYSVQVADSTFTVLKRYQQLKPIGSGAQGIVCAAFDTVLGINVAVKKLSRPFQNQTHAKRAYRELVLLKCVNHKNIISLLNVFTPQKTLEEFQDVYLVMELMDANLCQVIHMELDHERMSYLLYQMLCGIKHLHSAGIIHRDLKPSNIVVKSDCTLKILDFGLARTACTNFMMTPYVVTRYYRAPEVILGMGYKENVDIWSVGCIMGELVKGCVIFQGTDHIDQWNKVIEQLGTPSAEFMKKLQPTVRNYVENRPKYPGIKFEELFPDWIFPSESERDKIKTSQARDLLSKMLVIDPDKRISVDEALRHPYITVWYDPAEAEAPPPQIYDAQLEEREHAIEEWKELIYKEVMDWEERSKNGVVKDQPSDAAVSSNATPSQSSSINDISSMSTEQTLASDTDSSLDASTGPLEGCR

[17] = target: Mitogen-activated protein kinase 9 (Homo sapiens) (UniProt P45984); conditions: at 1 µM
[18] = target: Mitogen-activated protein kinase 1 (Homo sapiens) (UniProt P28482); conditions: at 0.1 µM
Sequence of Mitogen-activated protein kinase 1 (Homo sapiens) (P28482 whole entry): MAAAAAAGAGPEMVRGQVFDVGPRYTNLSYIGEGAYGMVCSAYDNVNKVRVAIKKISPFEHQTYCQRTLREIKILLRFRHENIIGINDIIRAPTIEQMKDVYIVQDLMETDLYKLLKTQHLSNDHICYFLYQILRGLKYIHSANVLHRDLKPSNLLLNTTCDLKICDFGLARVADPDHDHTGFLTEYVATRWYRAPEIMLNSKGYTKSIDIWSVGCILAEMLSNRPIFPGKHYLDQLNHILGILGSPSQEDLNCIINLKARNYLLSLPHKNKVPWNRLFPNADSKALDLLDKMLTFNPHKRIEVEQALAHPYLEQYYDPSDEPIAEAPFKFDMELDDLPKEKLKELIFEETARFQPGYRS

[19] = target: Mitogen-activated protein kinase 1 (Homo sapiens) (UniProt P28482); conditions: at 1 µM
[20] = target: Mitogen-activated protein kinase 3 (Homo sapiens) (UniProt P27361); conditions: at 0.1 µM;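 also: each value is a mean inhibition figure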
Sequence of Mitogen-activated protein kinase 3 (Homo sapiens) (P27361 whole entry): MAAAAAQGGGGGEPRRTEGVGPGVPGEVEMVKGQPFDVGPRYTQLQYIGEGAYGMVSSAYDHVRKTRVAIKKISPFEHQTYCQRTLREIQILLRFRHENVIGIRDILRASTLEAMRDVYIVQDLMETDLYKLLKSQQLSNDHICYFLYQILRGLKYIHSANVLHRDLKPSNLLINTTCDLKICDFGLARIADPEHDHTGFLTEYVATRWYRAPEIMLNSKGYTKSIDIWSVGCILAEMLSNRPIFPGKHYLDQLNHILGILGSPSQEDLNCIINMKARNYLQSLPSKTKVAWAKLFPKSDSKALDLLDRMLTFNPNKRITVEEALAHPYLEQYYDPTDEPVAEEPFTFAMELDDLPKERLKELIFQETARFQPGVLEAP

Sequence of Dual specificity protein kinase CLK3 (Homo sapiens) (P49761 whole entry, looked up): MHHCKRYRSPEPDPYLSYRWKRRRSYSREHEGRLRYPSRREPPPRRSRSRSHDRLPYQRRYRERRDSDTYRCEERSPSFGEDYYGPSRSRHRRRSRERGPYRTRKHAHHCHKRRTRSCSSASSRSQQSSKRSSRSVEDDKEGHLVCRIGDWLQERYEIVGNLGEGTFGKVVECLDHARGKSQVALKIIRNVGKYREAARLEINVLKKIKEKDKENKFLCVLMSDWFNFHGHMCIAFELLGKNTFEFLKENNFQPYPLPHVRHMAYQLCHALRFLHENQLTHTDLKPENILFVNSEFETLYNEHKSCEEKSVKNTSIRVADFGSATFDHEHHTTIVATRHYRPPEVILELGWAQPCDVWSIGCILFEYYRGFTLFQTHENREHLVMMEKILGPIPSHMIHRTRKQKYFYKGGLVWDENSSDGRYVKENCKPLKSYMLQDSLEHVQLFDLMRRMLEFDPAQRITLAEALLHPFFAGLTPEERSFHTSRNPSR

| SMILES | inhibition [1] | inhibition [2] | inhibition [3] | inhibition [4] | inhibition [5] | inhibition [6] | inhibition [7] | inhibition [8] | inhibition [9] | inhibition [10] | inhibition [11] | inhibition [12] | inhibition [13] | inhibition [14] | inhibition [15] | inhibition [16] | inhibition [17] | inhibition [18] | inhibition [19] | inhibition [20] |
| --- | --- | --- | --- | --- | --- | --- | --- | --- | --- | --- | --- | --- | --- | --- | --- | --- | --- | --- | --- | --- |
| CCn1c(-c2nonc2N)nc2cncc(C(=O)NCCNC)c21 | 9.74% | 20.8% | 72.4% | 9.71% | 54.7% | 7.99% | 37.2% | 10.2% | 49.7% | 6.83% | 42.3% | 0.25% | 10.2% | -0.44% | 3.11% | 4.59% | 4.73% | 6.91% | 6.64% | 6.22% |
| COc1ccccc1-c1cc(/C=C2\C(=O)Nc3ncc(Br)cc32)cc(Br)c1O | 9.88% | 2.51% | 11.2% | 0.86% | 4.16% | 3.68% | 4.79% | 4.73% | 10% | 5.17% | 8.88% | 0.74% | 7.53% | 0.6% | 10.9% | 3.44% | 8.54% | 3.26% | 4.68% | 4.03% |
| CCS(=O)(=O)c1ccc(OC)c(Nc2ncc(-c3cccc(F)c3)o2)c1 | 12.1% | 4.83% | 26% | 0.76% | 12.2% | 5.21% | 13.7% | 2.67% | 5.61% | 2.72% | 4.08% | 1.26% | 23.8% | 4.37% | 30% | 7.66% | 7.11% | 6.33% | 7.09% | 4.68% |
| O=C(O[C@H]1CN[C@H](C#Cc2cc3ncnc(Nc4ccc(OCc5cccc(F)c5)c(Cl)c4)c3s2)C1)N1CCOCC1 | 2.04% | 2.71% | 6.81% | -1.11% | -0.95% | 3.84% | 3.68% | 3.45% | 4.35% | 2.75% | 4.2% | 1.86% | 0.81% | 2.71% | 4.99% | 3.19% | 7.19% | 7.72% | 5.38% | 4.82% |
| Cc1nnc(-c2cccc(-c3ccc(C(=O)NCC4CC4)cc3)c2)o1 | 2.8% | 3% | 6.39% | 0.21% | 1.06% | 3.15% | 5.04% | 4.33% | 14.8% | 3.05% | 11.6% | 4.5% | 4.32% | 2.08% | -0.47% | 3.54% | 6.68% | 2.73% | 5.62% | 5.36% |
| CCN1CCC(C(=O)Nc2n[nH]c3nnc(-c4cccc(F)c4F)cc23)CC1 | 0.77% | 14.4% | 61% | 12.9% | 54.3% | -0.03% | 2.26% | 85.3% | 89.9% | 80.9% | 88.7% | -1.08% | 2.33% | 0.85% | 4.09% | -0.81% | 1.88% | -0.1% | 0.83% | -2.77% |
| O=C1Nc2ccccc2/C1=C1\CCc2cc(O)ccc21 | 3.11% | 7.28% | 34% | 2.1% | 17.7% | 5.9% | 24.7% | 3.11% | 10.5% | 1.77% | 7.64% | -1.14% | 7.57% | 0.76% | 10.8% | 5.71% | 9.88% | 5.77% | 6.56% | 5.82% |
| CN1CCC(C(=O)Nc2n[nH]c3nc(-c4ccc(O)cc4)c(Br)cc23)CC1 | 3.67% and 4.52% | 9.4% and 10.2% | 43.4% and 51.8% | 29.6% and 27.7% | 66.8% and 67% | 6.68% and 6.28% | 33.7% and 34% | 78.2% and 80.5% | 83.2% and 81.7% | – | – | 2.86% and -1.65% | 20.1% and 19.3% | 0.89% and 1.06% | 5.87% and 4.37% | 5.88% and 4.7% | 16.6% and 13.9% | 6.51% and 1.55% | 12.1% and 3.95% | 5.16% and 1.61% |
| COc1cc2c(cc1Nc1nc(Nc3cccc(F)c3C(N)=O)c3cc[nH]c3n1)N(C(=O)CN1CCN(C(C)C)CC1)CC2 | 1.39% | 1.82% | 10.2% | 3.8% | 9.06% | 2.66% | 5.93% | 1.62% | 2.06% | 0.46% | 3.89% | 0.07% | 21.8% | 3.33% | 15.4% | 3.04% | 18.2% | 2.66% | 7.45% | 2.64% |
| CC1=C(C(=O)Nc2ccc3[nH]nc(C)c3c2)C(c2ccc(C(F)(F)F)cc2)CC(=O)N1 (stereo not drawn) | 14.1% | 2.93% | 7.46% | 1.73% | 4.23% | 2.28% | 3.97% | 6.5% | 10.8% | 6.08% | 10.3% | 3.11% | 7.43% | 3.59% | 7.18% | 2.4% | 3.81% | 6.06% | 35.1% | 3.88% |
| NS(=O)(=O)c1cccc(N/C=C2\C(=O)Nc3ccccc32)c1 | 3.43% | 4.67% | 7.61% | 1.69% | 4.25% | 3.56% | 9.5% | 4.32% | 20% | 3.36% | 19.7% | -0.03% | 2.88% | 0.43% | 4.51% | 7.2% | 10.9% | 2.99% | 4.54% | 1.72% |
| COc1ccc2ncn(-c3cc(O[C@H](C)c4ccccc4C(F)(F)F)c(C(N)=O)s3)c2c1 | 0.85% | 0.11% | 2.44% | 0.37% | 1.63% | -0.29% | 1.33% | -0.19% | 4.58% | -0.14% | 4.75% | -2.12% | 2.1% | -0.89% | 3.28% | 0.32% | -1.29% | -1.88% | -0.49% | -0.86% |
| Nc1ncnc2occ(-c3ccc(NC(=O)Nc4cc(C(F)(F)F)ccc4F)cc3)c12 | 2.26% and 0.21% | 1.15% and 1.58% | 4.22% and 0.86% | 1.3% and 0.83% | 2.57% and 1.79% | 2.49% and -1.01% | 3.45% and -1.47% | 7.6% and 1.13% | 17.5% and 6.32% | 7.23% and 1.21% | 17% and 5.38% | 5.43% and -2.68% | 37.4% and 21.6% | 60.9% and 51.1% | 78.3% and 77.3% | 4.06% and -9.27% | 21.3% and 4.35% | 1.97% and -3.05% | 1.72% and -1.67% | 0.93% and 0.1% |
